Screening results deposited in PubChem BioAssay by National Center for Advancing Translational Sciences (NCATS).
PI5P4Ka inh – qHTS for Inhibitors of phosphatidylinositol 5-phosphate 4-kinase (PI5P4K); PI5P4Kalpha enzyme, ADP-Glo luminescence, 60 min; stronger effect = lower value; max response, %; hit rate 1.2% among 330,000; active = max response of -50% or lower; inconclusive = between -30% and -50%; inactive = -30% or higher; also: value at the top dose of about 77 µM; % is scaled to controls: 0 for no effect and ±100 for the full control effect
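ADP-Glo luminescence end-point read after a 60 min room-temperature kinase reaction of PI5P4Kalpha plus substrate, initiated with ATP at 5 microM final. Buffer: 0.038 M HEPES pH 7.4, EGTA, 0.1% CHAPS, 5% DMSO.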
Pol beta inh – qHTS Assay for Inhibitors of DNA Polymerase Beta. Potency, µM (highest dose often 114 µM), for the others: top-dose activity change, negative = inhibition, hits mostly inhibitors. hit rate 1.3% among 340,000. P06746. Pol beta primer extension/strand displacement, fluorescence kinetic; also: potency is read from the fitted curve at half-maximal effect; % is scaled to controls: 0 for no effect and ±100 for the full control effect
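Curves were derived by four-parameter Hill fits of normalized qHTS data. The kinetic fluorescent primer-extension read was taken at 0 and 10 min after 50 nM substrate, following a 15 min room-temperature preincubation of 10 nM enzyme with compounds.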
Pol kappa inh-1 – qHTS for Inhibitors of Polymerase Kappa | hit rate 0.53% among 400,000 | purified Pol kappa, fluorescent DNA synthesis assay, 10 min | Potency, µM (series often up to 107 µM), for the others: at the highest dose activity, negative = inhibition, most hits filed as inhibitors; also: potency is read from the fitted curve at half-maximal effect; % is scaled to controls: 0 for no effect and ±100 for the full control effect
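Readout: fluorescence, taken kinetically at 0 and 10 min. Conditions: 10 nM Pol kappa, 15 min RT compound preincubation, 50 nM substrate final. Controls: enzyme-free buffer wells.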
Pol eta inh-1 – qHTS for Inhibitors of Polymerase Eta. DNA polymerase eta (Homo sapiens), Q9Y253. recombinant Pol eta, fluorescent DNA replication assay. Potency, µM (doses to about 114 µM), for the others: top-dose activity change, negative = inhibition, usual class: inhibitors. hit rate 1.2% among 390,000. AID 588591, 2011; also: potency is read from the fitted curve at half-maximal effect; % is scaled to controls: 0 for no effect and ±100 for the full control effect
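Fluorescent replication assay: 50 nM final substrate added after a 15 min room-temperature compound preincubation with 10 nM enzyme. Signal taken at 0 min and again at 10 min.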
POLI inh – qHTS for Inhibitors of Polymerase Iota | DNA polymerase iota (Homo sapiens), Q9UNA4 | Pol iota fluorescent replication assay, 10 min | Potency, µM (doses to about 115 µM), without a hit: at the top dose activity, negative = inhibition, actives largely listed as inhibitors | hit rate 1% among 390,000 | AID 588590, 2011; also: potency is read from the fitted curve at half-maximal effect
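Fluorescent replication assay read twice, at 0 min and 10 min after adding 50 nM (final) substrate. Enzyme (10 nM) and compounds were first incubated 15 min at room temperature; enzyme-free buffer wells were negative controls.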
WRN inhibitor – qHTS for Inhibitors of WRN Helicase; Bifunctional 3'-5' exonuclease/ATP-dependent helicase WRN (Homo sapiens), Q14191; WRN helicase unwinding, fluorescent forked duplex, kinetic; Potency, µM (top dose mostly 114 µM), for the others: at the top dose activity change, negative = inhibition, usual class: inhibitors; hit rate 0.46% among 360,000; AID 651768, 2012; also: potency is read from the fitted curve at half-maximal effect; % is scaled to controls: 0 for no effect and ±100 for the full control effect; nearly all actives have a fitted effect of over 55% in size
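Fluorescence dequenching readout, ex 525 nm/em 598 nm, kinetic mode: forked duplex DNA (100 nM final) with adjacent fluorophore and quencher unwound by WRN (20 nM final) with 2 mM ATP. Compound preincubation 15 min, room temperature.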
Pol kappa inh-2 – qHTS for Inhibitors of Polymerase Kappa: Confirmatory Assay for Cherry-picked Compounds | purified Pol-kappa, fluorescent strand-displacement substrate | hit rate 76% among 920 | shares compounds with Pol eta inh-1 | AID 720501, 2013 | Potency, µM, actives largely listed as inhibitors; also: potency is read from the fitted curve at half-maximal effect
Pol eta inh-2 – qHTS for Inhibitors of Polymerase Eta: Confirmatory Assay for Cherry-picked Compounds; hit rate 64% among 2,600; shares compounds with Pol eta inh-1; Pol eta primer extension, TAMRA/BHQ fluorescence, 10 min; Potency, µM, usual class: inhibitors; also: potency is read from the fitted curve at half-maximal effect
Active calls of the source: *; [ ] = dose if it differs, or a comment. A selection: hits, their analogues and other compounds. The true share with any hit is near 2.8%. Unless noted, calls follow the shape of the dose curve; as a rule, active = well fitted curve in the direction sought with a large enough effect; inconclusive = small, poorly fitted or top-dose-only effect, or another doubt; inactive = no such curve, though single readings can be large; an effect the other way counts as inactive or inconclusive.

`O=C1NC(=O)N(c2ccccc2)C(=O)/C1=C/c1ccc2c(c1)Cc1ccccc1-2` gave Pol beta inh -9%.
Screening Cc1cc(/C=C2\C(=O)NC(=O)N(c3cccc(F)c3)C2=O)c(C)n1-c1ccc(C(=O)O)c(Cl)c1 returned PI5P4Ka inh inconclusive, Pol beta inh 25µM*, Pol kappa inh-1 inconclusive, Pol eta inh-1 14µM*, POLI inh inconclusive, WRN inhibitor -12%[11.6 µM] and Pol eta inh-2 34*.
Screening Cc1ccc(N2C(=O)NC(=O)/C(=C\c3cc(C)n(-c4ccc(C(=O)O)cc4)c3C)C2=O)cc1 returned PI5P4Ka inh -26, Pol beta inh inconclusive, Pol kappa inh-1 inconclusive, Pol eta inh-1 35µM*, POLI inh 25µM*, WRN inhibitor -4%[11.6 µM] and Pol eta inh-2 inconclusive.
Cc1ccc(N2C(=O)NC(=O)/C(=C\c3ccoc3)C2=O)cc1 was read as PI5P4Ka inh inconclusive, Pol beta inh inconclusive, Pol kappa inh-1 inconclusive, Pol eta inh-1 50µM*, POLI inh 32µM*, WRN inhibitor inconclusive and Pol eta inh-2 48*.
`COC(=O)CCCc1[se]c2ccccc2c1I` gave Pol kappa inh-1 -16%[60.1 µM].
CC(=O)Oc1ccc(Cl)c2cccnc12 was read as Pol kappa inh-1 -4%[60.1 µM].
CCc1ccc(N2C(=O)NC(=O)/C(=C\c3cc(C)n(-c4cc(C(=O)O)cc(C(=O)O)c4)c3C)C2=O)cc1 was read as PI5P4Ka inh -64*, Pol beta inh 11µM*, Pol kappa inh-1 inconclusive, Pol eta inh-1 14µM*, POLI inh 20µM*, WRN inhibitor inconclusive, Pol kappa inh-2 12* and Pol eta inh-2 30*.
Screening Cc1c(Cl)cccc1N1C(=O)NC(=O)/C(=C\c2cc(C)n(-c3cccc(C(=O)O)c3C)c2C)C1=O returned PI5P4Ka inh -25, Pol beta inh inconclusive, Pol kappa inh-1 79µM*, Pol eta inh-1 35µM*, POLI inh 11µM*, WRN inhibitor -5%[11.6 µM] and Pol eta inh-2 inconclusive.
